Screens (PubChem)
TDP1 cell noCPT: qHTS for Inhibitors of human tyrosyl-DNA phosphodiesterase 1 (TDP1): qHTS in cells in absence of CPT; DT40 Tdp1-/- hTDP1 cells, no CPT, ATP luminescence, 48 h; Potency, µM (titrated, usually from 46.2 µM), for the others: at the highest dose activity change, negative = growth inhibition, hits mostly inhibitors; actives 15% (n = 420,000); AID 686978, 2013; also: nearly all actives have a fitted effect of over 55% in size
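Compound effects on proliferation are scored in DT40 Tdp1-/-;hTDP1 cells in the absence of CPT. ATP levels (CellTiter-Glo luminescence) are recorded after a ≥48 hr, 37 °C incubation.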
TDP1 inh: inhibitors of human tyrosyl-DNA phosphodiesterase TDP1. Q9NUW8. recombinant TDP1, AlphaScreen DNA substrate cleavage. Potency, µM (doses to about 130 µM), inactives show top-dose activity change, negative = inhibition, hits mostly inhibitors. AID 485290. actives 0.28% (n = 350,000); also: nearly all actives have a fitted effect of over 40% in size
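Signal: AlphaScreen proximity between streptavidin donor and anti-FITC acceptor beads on intact substrate. Reaction: Tdp1 1 nM, substrate 15 nM final, 5 min RT after 15 min compound preincubation.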
TDP1 cell CPT: growth inhibition of DT40 Tdp1-/-;hTDP1 cells with camptothecin (screen for TDP1 inhibitors); chicken DT40 Tdp1-/-;hTDP1 cells + 20 nM CPT, ATP luminescence, 48 h; Potency, µM (series often up to 46.2 µM), without a hit: top-dose activity change, negative = growth inhibition, usual class: inhibitors; actives 12% (n = 420,000); also: nearly all actives have a fitted effect of over 55% in size
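Chicken DT40 Tdp1-/- cells complemented with human TDP1, 400 cells/well, exposed to compounds plus 20 nM camptothecin for at least 48 h at 37 C; viability read as ATP content by CellTiter-Glo luminescence.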
VP16 counter: inhibits Gal4-VP16 luciferase reporter, ROR gamma counter-screen. Drosophila S2 Gal4-VP16 UAS-luciferase, luminescence, 20 h. Potency, µM (titrated, usually from 53.6 µM), for inactives: top-dose activity, negative = inhibition, hits mostly inhibitors. actives 3.5% (n = 310,000). AID 2546;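 also: Gal4-VP16 expression switched on by copper sulfate through the metallothionein promoter; nearly all actives have a fitted effect of over 50% in size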
RORg inh: inhibitors of mouse ROR gamma transcriptional activity | actives 5.4% (n = 310,000) | AID 2551 | Potency, µM (highest dose often 53.6 µM), for the others: at the top dose activity change, negative = inhibition, actives largely listed as inhibitors | Drosophila S2 Gal4-RORgamma UAS-luciferase reporter, 20 h; also: nearly all actives have a fitted effect of over 60% in size
Target sequence (P51450 whole entry, looked up, the tested form may be a part): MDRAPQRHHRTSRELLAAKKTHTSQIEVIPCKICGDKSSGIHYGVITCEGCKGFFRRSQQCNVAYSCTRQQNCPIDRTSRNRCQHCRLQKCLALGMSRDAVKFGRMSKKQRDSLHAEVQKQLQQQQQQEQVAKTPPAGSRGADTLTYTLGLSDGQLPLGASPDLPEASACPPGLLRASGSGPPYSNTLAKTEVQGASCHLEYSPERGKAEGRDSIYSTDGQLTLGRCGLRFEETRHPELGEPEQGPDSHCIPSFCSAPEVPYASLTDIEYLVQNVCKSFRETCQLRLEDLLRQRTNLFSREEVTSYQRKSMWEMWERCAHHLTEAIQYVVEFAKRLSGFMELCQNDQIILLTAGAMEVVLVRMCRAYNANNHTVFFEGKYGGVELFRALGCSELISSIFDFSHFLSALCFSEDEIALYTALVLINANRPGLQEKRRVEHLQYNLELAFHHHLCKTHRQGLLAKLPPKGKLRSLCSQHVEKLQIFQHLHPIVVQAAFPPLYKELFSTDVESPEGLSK
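Luminescence from a UAS-regulated Photinus luciferase reporter in stably transfected Drosophila Schneider cells is measured; decreased signal marks ROR gamma inhibition. Fusion expression is induced by 700 uM copper sulfate for 20 hr.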
* marks the source's active call; other numbers are inactive results; u = inconclusive; x = not tested or not shown; [ ] = dose if it differs, or a comment. Rows were chosen to be rich in hits. Some 19% of all compounds tested hit in one or more screens of this group. Calls follow the shape of the dose curve; as a rule, active = well fitted curve in the direction sought with a large enough effect; inconclusive = small, poorly fitted or top-dose-only effect, or another doubt; inactive = no such curve, though single readings can be large; an effect the other way counts as inactive or inconclusive. % is scaled to controls: 0 for no effect and ±100 for the full control effect; potency is read from the fitted curve at half-maximal effect.

SMILES | TDP1 cell noCPT | TDP1 inh | TDP1 cell CPT | VP16 counter | RORg inh
CN(C)CCNc1nc(-c2ccccc2CO)c2sccc2n1 | -3% | x | -27% | x | x
CCOC(=O)c1sc(N2N=C(C)C(N=Nc3cccc(C)c3)C2=O)nc1C (stereo not given) | u | x | u | u | 11µM*
CCOC(=O)c1cccc(NC(=O)CCS(=O)(=O)c2ccc3c(c2)CCN3C(=O)CC)c1 | -29% | 7% | u | x | x
CC1c2cc3c(cc2CCN1C(=O)c1ccc(C(F)(F)F)cc1)OCCCO3 (stereo not given) | u | 4% | u | 4% | 8%
O=C(O)CC1NC(=S)N(Cc2ccccc2)C1=O (stereo not given) | 18µM* | x | 21µM* | x | x
Cc1ccc(NC(=O)C2CC(=O)N(C(C)c3ccccc3)C2)cc1 (stereo not given) | -22% | 1% | -4% | x | x
Cc1nc2ncccn2c1-c1csc(Nc2ccccc2)n1 | 18µM* | 5% | 16µM* | u | -17%
O=C(CC1CCCCC1)Nc1ccc(-c2ccc3nncn3n2)cc1 | 18µM* | -2% | u | -3% | 18%
CC(C)(C)c1ccc(-c2n[nH]c(=S)n2C2CCCC2)cc1 | 16µM* | 8% | u | 4.5µM* | 2.5µM*
Cc1cc(Cl)ccc1NC(=S)NCc1ccccc1 | u | 0% | u | 4%[0.365 µM] | 4µM*
Cc1cccc(N(C(=O)C(F)(F)F)C(C(=O)NC2CCCCC2)c2cccs2)c1 (stereo not given) | -18% | 6% | -15% | u | -18%
OCc1ccccc1-c1ccc2nccn2c1 | -16% | x | -15% | x | x
CC(=O)C1=NN(c2ccccc2)C(c2cccs2)N1c1ccccc1 (stereo not given) | x | x | x | u | 4%
O=C(COC(=O)CN1C(=O)c2ccccc2C1=O)Nc1ccccc1C(F)(F)F | -14% | x | -14% | x | x
O=C(COC(=O)c1ccc(S(=O)(=O)N2CCc3ccccc3C2)cc1)NC1CCS(=O)(=O)C1 (stereo not given) | 0% | 0% | -1% | -5% | 2%
CCC(C)NC(=O)Cn1c(=O)n(-c2ccc(OC)cc2)c(=O)c2ccc(C(=O)NCc3ccc(C)cc3)cc21 (stereo not given) | -10% | -3% | 14% | 6% | 2%
O=c1c2ccccc2c(C=NCCCN2CCOCC2)c(O)n1Cc1ccccc1 | u | 4% | 18µM* | -5% | 1%
Cc1ccccc1Nc1nn2c(=O)c3ccc(C(=O)NCc4cccs4)cc3nc2s1 | 13µM* | x | 16µM* | x | x
CCCC(=O)N1CCN(c2nc3ccc(Br)cc3s2)CC1 | -103% | 0% | u | u | u
S=C(NCCc1ccccn1)Nc1ccc(Cl)cc1 | 18µM* | 8% | 18µM* | u | 6.3µM*
CCOc1ccc(Nc2ncnc3onc(-c4ccc(Cl)cc4)c23)cc1 | u | -6% | u | x | x
CCOc1ccccc1C1NC(=O)c2ccccc2O1 (stereo not given) | -20% | x | 3% | -2% | 0%
O=C(NOCC1CC1)c1ccc(F)c(F)c1Nc1ccc(I)cc1Cl | 15µM* | x | u | x | x
O=C(c1cc(-c2ccccn2)nc2c(Cl)cccc12)N1CCN(S(=O)(=O)c2ccccc2)CC1 | 21µM* | 1% | u | -2% | u
CCCCn1c(C)nc2cc(S(=O)(=O)N3CCOCC3)ccc21 | -25% | 1% | -27% | x | x
SMILES | TDP1 cell noCPT | TDP1 inh | TDP1 cell CPT | VP16 counter | RORg inh
CC(C)[C@H](NC(=O)c1ccc(C(C)(C)C)cc1)C(=O)N1CCN(Cc2ccc3c(c2)OCO3)CC1 | 3.7µM* | 5% | 3.7µM* | x | x
Cc1ccc(N2CC(C(=O)N3CCCCC3)CC2=O)cc1C (stereo not given) | 25% | 4% | u | 3% | 2%
COc1cccc(CNC(=S)NC2CC2)c1 | -23% | -5% | 4% | -29% | 10µM*
CN(CC(=O)Nc1ccc(Cl)c(C(F)(F)F)c1)C(=O)c1cc(=O)c2ccccc2o1 | u | 1% | u | x | x
CN(/N=C/c1ccco1)C1=NS(=O)(=O)c2ccccc21 | 9% | -3% | -5% | -12% | -3%
CCCN(CCC)c1ccc(/C=C/c2sc3ccccc3[n+]2CCCCI)cc1 | 0.32µM* | x | 0.32µM* | x | x
CCC(=O)N1CCc2cc(OC)c(OC)cc2C1COc1ccc2c(C)cc(=O)oc2c1 (stereo not given) | -26% | 6% | -4% | x | x
CC1CC(C)CN(c2nc(NCc3ccco3)nc(N)c2[N+](=O)[O-])C1 (stereo not given) | 15µM* | 3% | 16µM* | -19% | 15%
S=c1[nH]nc(COc2ccccc2)n1/N=C/c1ccc(Br)cc1 | u | x | -27% | -30% | u
COc1ccc(N(C(=O)c2ccco2)C(C(=O)NC2CCCC2)c2cccs2)c(OC)c1 (stereo not given) | u | 5% | -24% | 17% | 0%
CCCc1c(C(=O)N/N=C/c2ccc(-c3ccccc3)cc2)nnn1-c1nonc1N | -2% | x | -4% | x | x
CCOc1cc(/C=C/c2cccc[n+]2C)ccc1OCC(=O)Nc1ccc(C)cc1 | 16µM* | x | 21µM* | -4% | -9%
COc1ccc(CNC(=O)C(c2ccncc2)N(C(=O)Cc2cccs2)c2cccnc2)cc1 (stereo not given) | -16% | x | 2% | -4% | 20%
C/C(=N\Nc1cc(N2CCOCC2)ncn1)c1ccccc1 | u | x | 23µM* | -53% | u
COc1cc(CNc2nc(C)c(-c3ccn(CC4CCCN(C)C4)n3)s2)ccc1F (stereo not given) | 23µM* | x | -15%[9.04 µM] | x | x
COc1ccc(CCNC(=O)CCN2C(=O)c3cccc4cccc(c34)C2=O)cc1OC | 10% | 5% | u | -1% | 7%
Cc1cccc(NCc2nc(SCC(N)=O)n[nH]2)c1 | -2% | 3% | 2% | 0% | -4%
CC(C)c1cc(=O)oc2c3c4c(cc12)CCCN4CCC3 | u | 5% | 16µM* | -3% | -35%
CCOc1ccccc1C(=O)N1CCc2cc(OC)c(OC)cc2C1COc1ccc2c(C)cc(=O)oc2c1 (stereo not given) | 9.2µM* | 0% | u | x | x
CCOc1ccc(NC(=O)CSc2oc(-c3ccc(F)cc3)nc2S(=O)(=O)c2ccc(C)cc2)cc1 | 6.5µM* | -3% | 5.8µM* | x | x
CCC(C)c1ccccc1N1CC(C(=O)Nc2cccc(S(=O)(=O)N3CCOCC3)c2)CC1=O (stereo not given) | 18µM* | 2% | 18µM* | u | u
CC(=O)Nc1ccc(NC2=Nc3ccccc3N3C2=Nc2c(c(C)nn2-c2ccccc2)C3c2ccccc2)cc1 (stereo not given) | 2.3µM* | 0% | 2.6µM* | 0.89µM* | 0.089µM*
Oc1[nH]c2ccccc2c1N=Nc1ccccn1 | -2% | x | 0% | x | x
O=C(COC(=O)c1nc(Cl)ccc1Cl)NC1CCCCCC1 | -5% | 1% | u | x | x
